# Screening results (PubChem BioAssay)
# D1 potentiator = Potentiators of Human D1 Dopamine Receptor: qHTS; HEK293 TREx D1 cells, calcium flux, dopamine EC20 potentiation; potentiation, % at 10 µM; D(1A) dopamine receptor (Homo sapiens), P21728; 360,000 tested, 0.036% active; in the data active = potentiation above about 30%; note: 0% is about no effect
# D3 ag = qHTS of D3 Dopamine Receptor Agonist: qHTS; max activation, %; 410,000 tested, 0.58% active; D3R DiscoveRx beta-arrestin cells, luminescence, 90 min; in the data active = max activation above about 30%; note: 0% is about no effect
# Target sequence (P35462 whole entry, looked up): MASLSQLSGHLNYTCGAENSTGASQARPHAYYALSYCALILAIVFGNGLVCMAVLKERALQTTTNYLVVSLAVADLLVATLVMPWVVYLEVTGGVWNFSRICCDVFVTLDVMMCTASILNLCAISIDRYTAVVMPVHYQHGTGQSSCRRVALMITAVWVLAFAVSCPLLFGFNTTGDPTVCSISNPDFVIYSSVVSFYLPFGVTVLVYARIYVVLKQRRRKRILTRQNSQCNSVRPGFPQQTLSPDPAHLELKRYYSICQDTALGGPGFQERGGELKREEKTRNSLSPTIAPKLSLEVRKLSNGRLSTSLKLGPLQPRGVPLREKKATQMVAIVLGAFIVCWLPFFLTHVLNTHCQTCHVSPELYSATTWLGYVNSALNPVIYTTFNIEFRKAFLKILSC
#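 Cells at 1500/well, incubated overnight, then treated with pinned compounds (dopamine as control) for 90 min at 37 degrees C. DiscoveRx reagent added for 30 - 60 minutes at room temperature; luminescence read.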
# D1 antagonist = Antagonist of Human D 1 Dopamine Receptor: qHTS | 360,000 tested, 3.2% active | AID 504652, 2011 | D(1A) dopamine receptor (Homo sapiens), P21728 | activity change, negative = inhibition, % at 10 µM | HEK293 TREx D1 cells, calcium flux, dopamine EC80; stronger effect = lower value; in the data active = activity change below about -30%; note: % is set by controls: 0 for no effect and ±100 for the full control effect
#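 Inducible Hek293 Trex D1 cells (tetracycline, overnight, 30 C). Calcium dye 30–90 min RT. Antagonist mode: EC80 dopamine added after 180 s compound read.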
# D1 agonist = Allosteric Agonists of the Human D1 Dopamine Receptor: qHTS. D(1A) dopamine receptor (Homo sapiens), P21728. HEK293 T-REx D1 cells, calcium flux, agonist mode. activation, % at 2 µM. 360,000 tested, 1% active. AID 504660, 2011; in the data active = activation above about 30%; note: 0% is about no effect
#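 Tetracycline-induced HEK293 TREx D1 cells, force-coupled to calcium signalling, were dye-loaded with a no-wash calcium kit. Compound was pin-added after a 10 s baseline. Fluorescence was read kinetically at 1 cycle/s for 180 s, with calcium rises flagged as agonism.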
# DRD3 antagonist = qHTS of D3 Dopamine Receptor Antagonist: qHTS; AID 652054, 2013; 360,000 tested, 2.5% active; D(3) dopamine receptor (Homo sapiens), P35462; max response, negative = inhibition, %; D3R cells, DiscoveRx beta-arrestin luminescence, antagonist mode; stronger effect = lower value; in the data active = max response below about -50%; inconclusive = no clear call, values can overlap the other calls; note: % is set by controls: 0 for no effect and ±100 for the full control effect
#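 Cells expressing the human receptor were seeded at 1500 cells/well, incubated overnight at 37 degrees C in 5% CO2, then exposed to library compounds with dopamine controls for 90 minutes at 37 degrees C before luminescent detection.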
# * marks the source's active call; other numbers are inactive results; ? = inconclusive; . = no result given; ! = not active in a repeat. An excerpt weighted towards active compounds, which were near 6% of everything screened.
SMILES,D1 potentiator,D3 ag,D1 antagonist,D1 agonist,DRD3 antagonist
CCOC(=O)C1CCN(C(=O)Cn2nc(C)n3nc(-c4ccc(OC)cc4)cc3c2=O)CC1,-2,-3,-4,4,21
Fc1ccc(F)c(CN2CCN(c3ncccn3)CC2)c1,-4,31*,-7,0,12
COc1cc(CCC(=O)OCC(=O)c2ccc[nH]2)cc(OC)c1OC,.,-17,-42*,6,-26
CCN(CC)C(=O)c1ccc(-c2nnc(Nc3ccc(C(=O)N(C)C)cc3)c3ccccc23)cc1,-12,4,-92*,0,48
Cc1cc(C)cc(N(CC(=O)NCCc2ccc(Cl)cc2)S(=O)(=O)c2c(C)noc2C)c1,1,-4,-2,5,.
Cc1cccc(-n2ncc(C(=O)N3CCN(c4ccc(C)cc4C)CC3)c2C2CCN(C(=O)OC(C)(C)C)CC2)c1,3,-18,2,1,.
CCOC(=O)Cn1c(=O)oc2cc(S(=O)(=O)N3CCN(c4ccc(Cl)cc4)CC3)ccc21,0,0,-12,0,.
c1ccc(CN2CCN(C3=Nc4cccc5cccc3c45)CC2)cc1,1,-8,7,3,-6
Clc1ccc(OCCOCCN2CCc3ccccc3C2)c(Cl)c1,-10,-33,-2,1,-74*
COc1ccccc1CNC(=O)C(C)NS(=O)(=O)c1ccc(Br)cc1 (configuration not stated),-4,2,5,0,-68*
Cn1cc(CCNC(=O)C2CCC(=O)N(CCc3ccc(Cl)cc3)C2)cn1 (configuration not stated),-18,3,-52*,0,8
CC1CN(CC(O)COC2CCC(C(C)(C)C)CC2)CC(C)O1 (configuration not stated),-4,-8,4,5,0
CCOc1ccc(NC2CCCCC2NS(=O)(=O)c2ccccc2)cc1 (configuration not stated),22,3,-35*,-1,2
Cc1occc1-c1nnc(SCC(=O)c2ccc(Cl)cc2)n1C,-3,-12,2,0,-56*
CC(Sc1nc2c([nH]c3ccccc32)c(=O)n1-c1ccccc1)c1ccccc1 (configuration not stated),2,-13,1,0,.
O=C(c1ccccc1)N1CCCc2ccccc21,-4,2,-2,1,14
COc1ccc(-c2nc3sc(CCNC(=O)Cc4ccccc4)c(C)n3n2)cc1,-2,-3,.,7,.
S=C(Nc1ccc(Cc2ccncc2)cc1)Nc1cccc(Cl)c1,-5,-11,-32*,5,-14
CCCc1nc2c(s1)CCc1onc(-c3ccc(Br)cc3)c1-2,.,43*,.,.,15
OC(C#CCN1CCCC1)(c1ccccc1)c1ccccc1,-3,-36,-12,1,-12
CCOC(=O)N1CCC(N2CCN(c3ccccc3)CC2)CC1,1,35*,21,2,8
O=C(NCCc1ccc(Cl)cc1)c1ccc(=O)[nH]c1,-2,-2,-6,2,-5
COc1ccc(-c2cc(=O)oc3c4c(ccc23)OCN(Cc2ccccc2)C4)cc1,-3,-2,-25,14,.
COc1ccccc1NS(=O)(=O)c1cc(C(=O)NC2CCN(Cc3ccccc3)CC2)ccc1C,.,-15,.,.,-92*
CCCCN1C(=O)c2[nH]nc(-c3ccccc3O)c2C1c1ccc(C(C)(C)C)cc1 (configuration not stated),3,9,37,3,.
SMILES,D1 potentiator,D3 ag,D1 antagonist,D1 agonist,DRD3 antagonist
COc1ccc(C2C(=O)N(C3CCC(C)CC3)CC(=O)N2C2CCCC2)cc1OC (configuration not stated),2,-15,9,0,.
O=C(Nc1nnc(-c2cccs2)o1)c1cccc(F)c1,.,-7,.,.,1
COc1cc(-c2nc3ccc(C)cn3c2NCc2ccccc2)ccc1SC1CCCCC1,-2,24,-17,3,93
CCCCCn1c(=O)[nH]c2cc(C(=O)NCc3ccc(OC)cc3)ccc2c1=O,0,9,2,0,.
CC1CCN(CCCNC(=O)c2ccc3c(=O)n(CCc4ccccc4)c(=O)[nH]c3c2)CC1,-1,-5,-42*,3,-28
O=S(=O)(c1ccc(Cl)s1)N1CCN(C/C=C/c2ccccc2)CC1,1,1,-2,11,-82*
C=CCn1c(SCC(=O)Nc2ccc3c(c2)OCO3)nnc1-c1cc(Br)ccc1O,-5,-5,0,1,-51*
O=C(NC1CCN(C(=S)NCCc2ccccc2)CC1)C1CCCCC1,-10,4,-34*,7,8
COc1ccc(-c2cn3nc(N4CCCC(C(=O)NCc5ccccc5OC)C4)sc3n2)cc1 (configuration not stated),6,6,10,-2,.
O=C(Nc1ncccn1)C1c2ccccc2Oc2ccccc21,5,0,8,4,-18
Cc1cccc(C)c1OCC(O)CNC(C)(C)C (configuration not stated),2,0,28,5,-51*
Cc1cc(NC(=O)C(C)(C)C)cc(-c2nc3ncccc3o2)c1O,0,9,15,0,.
CC1(Oc2cccc(C#N)c2)CCN(Cc2ccc(-c3ccccn3)cc2)C1 (configuration not stated),.,-6,.,.,-12
Cc1cccc2sc(N(CCN(C)C)C(=O)C3CCN(S(=O)(=O)c4cccs4)CC3)nc12,-5,-12,24,39*,-15
O=C(c1cccc(F)c1)N1CCCN(C(=O)c2cccc(F)c2)CC1,-5,-4,-81*,1,23
Cc1ccnc(N2C3CCC2CC(O)(c2ccccc2)C3)n1 (configuration not stated),-2,4,10,1,-7
COc1ccc(CN(C)C(=O)c2ccc(Cl)c(S(=O)(=O)NCc3cccnc3)c2)cc1F,-4,0,-47*,1,2
CN1CCc2cc(Cl)c(O)cc2[C@@H](c2ccccc2)C1,-3,-76,-89*,0,-83*
COc1ccc2c(/C=C/c3cc[n+](C)cc3)c[nH]c2c1,-4,-1,-16,1,-12
Cc1cc(F)ccc1-c1cc(C(=O)NC2CCCCC2)[nH]n1,.,-22,.,.,-83*
